PubChem BioAssay (EPA / NIEHS)
Active and inactive are the calls of the source. The calls were made as follows: active = hit-call score of the fitted dose curve at least 0.9, where 1 is the maximum; inactive = score below 0.9.

Key:
[1] = read-out: TIMP metallopeptidase inhibitor 2 (TIMP2), TIMP2 (gene 7077); assay: BSK_KF3CT_TIMP2: BioMAP Diversity Plus: KF3CT Assay for TIMP metallopeptidase inhibitor 2 (TIMP2) Biomarker Activity (AID 2283071); settings: primary human keratinocytes with fibroblasts; actives raise or lower the signal
Method in brief: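 Keratinocyte–fibroblast co-culture, 24 h exposure; TIMP-2 ELISA, DMSO-normalised bidirectional fit. Parallel SRB (0.1%, TCA-fixed, 560 nm) total-protein staining gauges cytotoxicity.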

[2] = read-out: Transforming growth factor beta 1 (TGFb1), TGFB1 (gene 7040); assay: BSK_KF3CT_TGFb1: BioMAP Diversity Plus: KF3CT Assay for Transforming growth factor beta 1 (TGFb1) Biomarker Activity (AID 2283072); settings: primary human keratinocytes with fibroblasts; actives raise or lower the signal
Method in brief: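 Signal changes in either direction, relative to DMSO, define activity here. TGF-b1 is read by ELISA from a human keratinocyte-fibroblast co-culture 24 h post-dose.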

[3] = read-out: C-C motif chemokine 2 (Homo sapiens) (UniProt P13500); assay: BSK_KF3CT_MCP1: BioMAP Diversity Plus: KF3CT Assay for Monocyte Chemoattractant Protein 1 (MCP1/CCL2) Biomarker Activity (AID 2283073); settings: primary human keratinocytes with fibroblasts; actives raise or lower the signal
Method in brief: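 Biomarker MCP-1 is measured by ELISA in primary human keratinocytes co-cultured with foreskin fibroblasts, 24 h after chemical treatment; DMSO serves as the negative control and activity baseline.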

[4] = read-out: Matrix Metallopeptidase 9 (MMP9), MMP9 (gene 4318); assay: BSK_KF3CT_MMP9: BioMAP Diversity Plus: KF3CT Assay for Matrix Metallopeptidase 9 (MMP9) Biomarker Activity (AID 2283074); settings: primary human keratinocytes with fibroblasts; actives raise or lower the signal
Method in brief: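 Human keratinocyte and foreskin fibroblast co-culture exposed to chemicals for 24 h; MMP9 biomarker measured by ELISA, bidirectional fitting relative to DMSO; cytotoxicity tracked by SRB total protein staining in parallel cultures.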

CD40, CD40 (gene 958) [5] = assay: BSK_LPS_CD40: BioMAP Diversity Plus: LPS Assay for CD40 Biomarker Activity (AID 2283076); settings: primary human HUVEC with PBMC; actives raise or lower the signal
Method in brief: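 Using a multiplexed primary human co-culture (umbilical vein endothelium plus PBMC), CD40 was read by ELISA 24 h after dosing, with cytotoxicity tracked by sulforhodamine B staining of parallel cultures and activity fitted bidirectionally versus DMSO.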

[6] = read-out: E-selectin (Homo sapiens) (UniProt P16581); assay: BSK_LPS_Eselectin: BioMAP Diversity Plus: LPS Assay for Eselectin Biomarker Activity (AID 2283077); settings: primary human HUVEC with PBMC; actives raise or lower the signal
Method in brief: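 Dose chemical onto LPS-driven HUVEC/PBMC co-culture; after 24 h, run ELISA for E-selectin; fit up- and down-going responses relative to DMSO control.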

[7] = read-out: Interleukin-8 (IL8), CXCL8 (gene 3576); assay: BSK_LPS_IL8: BioMAP Diversity Plus: LPS Assay for Interleukin-8 (IL8) Biomarker Activity (AID 2283078); settings: primary human HUVEC with PBMC; actives raise or lower the signal
Method in brief: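 In this LPS system, chemical-treated human umbilical vein endothelium/PBMC co-cultures were harvested at 24 h for IL-8 ELISA.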

[8] = BSK_LPS_SRB: Viability Assessment in the BioMAP Diversity Plus: LPS Assay (AID 2283079); settings: primary human HUVEC with PBMC;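 also: total protein by sulforhodamine B absorbance as a cytotoxicity measure; measured one day after compound addition; fitted in both directions against DMSO so loss or gain of signal counts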
Method in brief: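 Cytotoxicity endpoint in human endothelial–PBMC co-culture: 24 h exposure, then SRB (0.1%) staining, 560 nm read.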

[9] = read-out: Interleukin-1 alpha (IL1a), IL1A (gene 3552); assay: BSK_LPS_IL1a: BioMAP Diversity Plus: LPS Assay for Interleukin-1 alpha (IL1a) Biomarker Activity (AID 2283080); settings: primary human HUVEC with PBMC; actives raise or lower the signal
Method in brief: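 Primary human HUVEC and PBMC co-culture stimulated with LPS is dosed and harvested at 24 h. Both increases and decreases in ELISA-measured IL-1a are scored relative to DMSO.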

[10] = read-out: Monocyte Chemoattractant Protein-1 (MCP1), CCL2 (gene 6347); assay: BSK_LPS_MCP1: BioMAP Diversity Plus: LPS Assay for Monocyte Chemoattractant Protein-1 (MCP1) Biomarker Activity (AID 2283081); settings: primary human HUVEC with PBMC; actives raise or lower the signal
Method in brief: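 Values derive from bidirectional fitting against DMSO of ELISA-measured MCP-1 in a human primary endothelial and mononuclear cell co-culture, 24 h after chemical addition under LPS activation.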

[11] = BSK_LPS_PGE2: BioMAP Diversity Plus: LPS Assay for Prostaglandin E2 (PGE2) Biomarker Activity (AID 2283082); settings: primary human HUVEC with PBMC; actives raise or lower the signal;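 as to AC50: secreted prostaglandin E2 measured by ELISA in LPS-stimulated co-culture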
Method in brief: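 Endpoint derived from bidirectional curve fitting versus DMSO of ELISA-measured PGE2 in LPS-stimulated human primary vascular co-culture (HUVEC with PBMC) harvested at 24 h.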

[12] = read-out: Macrophage colony-stimulating factor (MCSF), CSF1 (gene 1435); assay: BSK_LPS_MCSF: BioMAP Diversity Plus: LPS Assay for Macrophage colony-stimulating factor (MCSF) Biomarker Activity (AID 2283083); settings: primary human HUVEC with PBMC; actives raise or lower the signal
Method in brief: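 Bidirectional fit versus DMSO of ELISA-measured M-CSF in co-cultured human umbilical vein endothelial cells and PBMC, sampled 24 h after dosing.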

[13] = read-out: Tissue Factor, F3 (gene 2152); assay: BSK_LPS_TissueFactor: BioMAP Diversity Plus: LPS Assay for Tissue Factor Biomarker Activity (AID 2283084); settings: primary human HUVEC with PBMC; actives raise or lower the signal
Method in brief: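 Read-out: CD142 ELISA, 24 h. System: LPS-driven human endothelial/PBMC co-culture. Analysis: up- or down-signal fitted against DMSO.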

[14] = read-out: Tumor necrosis factor (Homo sapiens) (UniProt P01375); assay: BSK_LPS_TNFa: BioMAP Diversity Plus: LPS Assay for Tumour Necrosis Factor alpha (TNFa) Biomarker Activity (AID 2283085); settings: primary human HUVEC with PBMC; actives raise or lower the signal
Method in brief: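 Primary human vascular co-culture of HUVEC and PBMC; TNFa ELISA 24 h after treatment, analysed as increase or decrease relative to DMSO control.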

[15] = read-out: Vascular cell adhesion molecule 1 (VCAM1), VCAM1 (gene 7412); assay: BSK_LPS_VCAM1: BioMAP Diversity Plus: LPS Assay for Vascular cell adhesion molecule 1 (VCAM1) Biomarker Activity (AID 2283086); settings: primary human HUVEC with PBMC; actives raise or lower the signal
Method in brief: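 Primary human vascular co-culture (umbilical vein endothelium plus PBMC) stimulated with LPS received chemical; 24 h later VCAM-1 was read by ELISA. Overt cytotoxicity was assessed by sulforhodamine B staining of parallel cultures at the same time point.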

CD38, CD38 (gene 952) = assay: BSK_SAg_CD38: BioMAP Diversity Plus: SAg Assay for CD38 Biomarker Activity (AID 2283087); settings: primary human HUVEC with PBMC; actives raise or lower the signal
Method in brief: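 Fluorescence ELISA of cell-surface CD38 served as the read-out, with either increase or decrease fitted against DMSO controls. Cells were a human umbilical vein endothelium plus PBMC co-culture under SEB/TSST-1 stimulation, measured 24 h after dosing.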

CD40, CD40 (gene 958) [16] = assay: BSK_SAg_CD40: BioMAP Diversity Plus: SAg Assay for CD40 Biomarker Activity (AID 2283088); settings: primary human HUVEC with PBMC; actives raise or lower the signal
Method in brief: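 Endpoint derived by fitting increases or decreases versus DMSO controls. CD40 is detected by fluorescence ELISA in a human vascular co-culture of endothelium and PBMC at 24 h.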

CD69, CD69 (gene 969) = assay: BSK_SAg_CD69: BioMAP Diversity Plus: SAg Assay for CD69 Biomarker Activity (AID 2283089); settings: primary human HUVEC with PBMC; actives raise or lower the signal;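 as to AC50: cell surface CD69 protein quantified by ELISA with fluorescence detection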
Method in brief: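 Values derive from bidirectional fitting relative to DMSO vehicle. Cells: umbilical vein endothelium plus peripheral blood mononuclear cells, treated 24 h before fluorescent ELISA for CD69.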

[17] = read-out: Monocyte Chemoattractant Protein-1 (MCP1), CCL2 (gene 6347); assay: BSK_SAg_MCP1: BioMAP Diversity Plus: SAg Assay for Monocyte Chemoattractant Protein-1 (MCP1) Biomarker Activity (AID 2283090); settings: primary human HUVEC with PBMC; actives raise or lower the signal
Method in brief: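 MCP-1 levels in the endothelial–PBMC SAg co-culture were quantified by ELISA at 24 h post-dosing; both increases and decreases versus DMSO scored. Cytotoxicity monitored by SRB total protein in parallel cultures.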

[18] = read-out: urokinase plasminogen activator (uPA), PLAU (gene 5328); assay: BSK_KF3CT_uPA: BioMAP Diversity Plus: KF3CT Assay for urokinase plasminogen activator (uPA) Biomarker Activity (AID 2283075); settings: primary human keratinocytes with fibroblasts; actives raise or lower the signal
Method in brief: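 Primary human keratinocyte/foreskin fibroblast co-culture exposed to chemical; uPA measured by ELISA at 24 h. Bidirectional fit versus DMSO, with parallel SRB total-protein staining for cytotoxicity.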

Chain of Tumor necrosis factor (Homo sapiens) (P01375 whole entry, looked up): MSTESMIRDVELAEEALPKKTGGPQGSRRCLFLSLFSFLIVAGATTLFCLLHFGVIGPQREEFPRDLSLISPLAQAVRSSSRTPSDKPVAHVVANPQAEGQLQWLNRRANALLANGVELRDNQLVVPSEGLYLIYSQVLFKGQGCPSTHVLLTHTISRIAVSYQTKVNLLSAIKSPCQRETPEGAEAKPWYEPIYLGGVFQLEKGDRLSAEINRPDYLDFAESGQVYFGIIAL
Chain of E-selectin (Homo sapiens) (P16581 whole entry, looked up): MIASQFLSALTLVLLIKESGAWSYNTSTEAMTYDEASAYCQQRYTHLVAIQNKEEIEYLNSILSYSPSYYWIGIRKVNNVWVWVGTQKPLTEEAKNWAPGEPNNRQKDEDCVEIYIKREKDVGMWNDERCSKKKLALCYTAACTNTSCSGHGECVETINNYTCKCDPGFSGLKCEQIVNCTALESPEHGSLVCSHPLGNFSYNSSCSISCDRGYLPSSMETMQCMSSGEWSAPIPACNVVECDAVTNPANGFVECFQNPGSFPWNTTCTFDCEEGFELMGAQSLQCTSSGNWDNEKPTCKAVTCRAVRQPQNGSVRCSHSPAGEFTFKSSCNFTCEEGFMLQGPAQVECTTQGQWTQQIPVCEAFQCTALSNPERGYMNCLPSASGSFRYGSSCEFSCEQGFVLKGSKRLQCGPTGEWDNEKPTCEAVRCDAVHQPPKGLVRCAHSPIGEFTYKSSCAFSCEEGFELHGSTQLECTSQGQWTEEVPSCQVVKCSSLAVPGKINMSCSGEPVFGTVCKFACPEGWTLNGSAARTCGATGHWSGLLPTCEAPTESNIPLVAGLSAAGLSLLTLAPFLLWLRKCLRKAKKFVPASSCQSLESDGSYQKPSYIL

CCN(CC)c1nc(C)cc(OP(=S)(OC)OC)n1
outcome [1]: inactive | outcome [2]: inactive | outcome [3]: inactive | outcome [4]: inactive | AC50 (CD40, CD40 (gene 958) [5]): 19.5 µM (active) | outcome [6]: inactive | outcome [7]: inactive | outcome [8]: inactive | outcome [9]: inactive | outcome [10]: inactive | outcome [11]: inactive | AC50 [12]: 20 µM (active) | outcome [13]: inactive | AC50 [14]: 6.51 µM (active) | AC50 [15]: 20 µM (active) | AC50 (CD38, CD38 (gene 952)): 20 µM (active) | AC50 (CD40, CD40 (gene 958) [16]): 20 µM (active) | AC50 (CD69, CD69 (gene 969)): 3.97 µM (active) | outcome [17]: inactive

C=C(C)CN(CC)c1c([N+](=O)[O-])cc(C(F)(F)F)cc1[N+](=O)[O-]
outcome [1]: inactive | outcome [2]: inactive | outcome [3]: inactive | outcome [4]: inactive | outcome [18]: inactive | AC50 (CD40, CD40 (gene 958) [5]): 20 µM (active) | outcome [6]: inactive | outcome [7]: inactive | outcome [8]: inactive | outcome [9]: inactive | outcome [10]: inactive | outcome [11]: inactive | outcome [12]: inactive | outcome [13]: inactive | AC50 [14]: 5.11 µM (active) | AC50 [15]: 20 µM (active) | outcome (CD40, CD40 (gene 958) [16]): inactive | outcome (CD69, CD69 (gene 969)): inactive | outcome [17]: inactive

Cc1c(COC(=O)[C@@H]2[C@H](/C=C(\Cl)C(F)(F)F)C2(C)C)cccc1-c1ccccc1
outcome [1]: inactive | outcome [2]: inactive | outcome [3]: inactive | outcome [4]: inactive | outcome [18]: inactive | outcome (CD40, CD40 (gene 958) [5]): inactive | outcome [6]: inactive | AC50 [7]: 5.39 µM (active) | outcome [8]: inactive | outcome [9]: inactive | outcome [10]: inactive | AC50 [11]: 4.57 µM (active) | AC50 [12]: 3.53 µM (active) | outcome [13]: inactive | outcome [14]: inactive | outcome (CD38, CD38 (gene 952)): inactive | AC50 (CD40, CD40 (gene 958) [16]): 16.5 µM (active) | AC50 (CD69, CD69 (gene 969)): 5.92 µM (active) | outcome [17]: inactive
